# Laboratory results as given in PubChem BioAssay (NCI).
# The panel holds about 79,000 compounds, 15% with a hit somewhere; the sample as a whole holds those more often. Values without a mark were called inactive. Activity calls are given as the source filed them. Cut-off read from the data, not from the text of the source: active = growth inhibition above about 70%; inactive = the rest.
# Legend:
# [1] = NCI Yeast Anticancer Drug Screen. Data for the rad52 strain (AID 147);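 note: 0% = growth of vehicle-treated control cultures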; conditions: S. cerevisiae rad52 mutant growth inhibition, stronger effect = higher value
# How it was run: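 Here a repair-compromised yeast strain receives each compound; its growth is then quantified and normalised to vehicle-only controls.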
# [2] = NCI Yeast Anticancer Drug Screen. Data for the rad50EPP+ strain (AID 151);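 note: 0% = growth of vehicle-treated control cultures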; conditions: S. cerevisiae rad50 mutant strain, stronger effect = higher value
# How it was run: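 Read-out is yeast growth inhibition relative to vehicle; cells used were the rad50EPP+ strain.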
# [3] = NCI Yeast Anticancer Drug Screen. Data for the mgt1 strain (AID 153); conditions: S. cerevisiae mgt1 mutant growth inhibition, stronger effect = higher value
# How it was run: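 Measured: inhibition of mgt1 yeast growth by compound, normalized to vehicle-treated cultures.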
# [4] = NCI Yeast Anticancer Drug Screen. Data for the rad50 strain (AID 155);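 note: 0% = growth of vehicle-only cultures of the same strain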; conditions: S. cerevisiae rad50 strain growth inhibition, stronger effect = higher value
# How it was run: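 Cells are treated with compound, grown, and their growth is then scored against vehicle-only cultures of the same repair-deficient yeast strain.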
# [5] = NCI Yeast Anticancer Drug Screen. Data for the mec2-1 strain (AID 157); conditions: S. cerevisiae mec2-1 strain, stronger effect = higher value
# How it was run: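 Using mec2-1 yeast: add compound, measure growth, express inhibition versus vehicle-treated cultures.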
# [6] = NCI Yeast Anticancer Drug Screen. Data for the rad14 strain (AID 159);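 note: 0% = growth of vehicle-treated control cultures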; conditions: S. cerevisiae rad14 strain growth inhibition, stronger effect = higher value
# How it was run: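 Readout: yeast growth inhibition, referenced to vehicle-only cultures. Strain bears a defined alteration in DNA damage repair.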
# [7] = NCI Yeast Anticancer Drug Screen. Data for the sgs1 mgt1 strain (AID 161);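 note: 0% = growth of cultures given vehicle only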; conditions: S. cerevisiae sgs1 mgt1 strain, stronger effect = higher value
# How it was run: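 Yeast cells carrying a defined DNA-repair defect were exposed to test compounds. Growth inhibition was measured relative to vehicle-treated controls.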
# [8] = NCI Yeast Anticancer Drug Screen. Data for the CLN2oe strain (AID 163);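 note: 0% = growth of vehicle-only control cultures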; conditions: S. cerevisiae CLN2oe strain, stronger effect = higher value
# How it was run: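 Whole-cell yeast growth assay. A strain engineered for altered cell-cycle control received compound, and inhibition relative to vehicle-treated cultures was recorded.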
# [9] = NCI Yeast Anticancer Drug Screen. Data for the cln2 rad14 strain (AID 165);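 note: 0% = growth equal to vehicle treated cultures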; conditions: S. cerevisiae cln2 rad14 strain, stronger effect = higher value
# How it was run: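 Yeast strain cln2 rad14, bearing defects in cell cycle control and DNA repair, serves as the test system; values reflect growth inhibition compared with vehicle.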
# [10] = NCI Yeast Anticancer Drug Screen. Data for the bub3 strain (AID 167); conditions: S. cerevisiae bub3 mutant strain, stronger effect = higher value
# How it was run: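 Part of a panel of yeast mutants defective in DNA damage repair or cell cycle regulation. Each strain is grown with compound, and inhibition is calculated relative to solvent-treated cultures.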
# [11] = NCI Yeast Anticancer Drug Screen. Data for the wt2 strain (AID 169);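 note: 0% = growth of vehicle-treated yeast cultures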; conditions: S. cerevisiae wt2 strain growth inhibition, stronger effect = higher value
# How it was run: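 Treated yeast vs. vehicle-treated yeast: growth inhibition determined.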
# [12] = NCI Yeast Anticancer Drug Screen. Data for the sgs1 strain (AID 173);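 note: 0% = growth of vehicle-only control cultures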; conditions: S. cerevisiae sgs1 mutant, stronger effect = higher value
# How it was run: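 A genetically defined yeast mutant is incubated with the test compound, and its growth is compared to that of the same strain given vehicle.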
# [13] = NCI Yeast Anticancer Drug Screen. Data for the mlh1 rad18 strain (AID 175); conditions: S. cerevisiae mlh1 rad18 strain growth inhibition, stronger effect = higher value
# How it was run: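 Steps: expose repair-defective yeast to compound; measure growth; express inhibition against vehicle-treated controls.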
# [14] = NCI Yeast Anticancer Drug Screen. Data for the rad18 strain (AID 177); conditions: S. cerevisiae rad18 mutant growth inhibition, stronger effect = higher value
# How it was run: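 Measured value is growth inhibition of a yeast strain bearing a DNA repair alteration, referenced to vehicle-treated cells.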
# [15] = NCI Yeast Anticancer Drug Screen. Data for the wt1 strain (AID 149);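 note: 0% = growth of vehicle-treated wt1 cultures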; conditions: S. cerevisiae wt1 strain (SPY 50644) growth inhibition, stronger effect = higher value
# How it was run: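 The wt1 strain was treated with compounds, and growth was compared with vehicle-treated cultures to give inhibition.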
# [16] = NCI Yeast Anticancer Drug Screen. Data for the mlh1 strain (AID 171);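 note: 0% = growth of vehicle-treated control cultures of the same strain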; conditions: S. cerevisiae mlh1 strain growth inhibition, stronger effect = higher value
# How it was run: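 A yeast strain with a defined genetic lesion serves as the test organism. Cultures receive compound or vehicle, and growth is measured.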
# [17] = at 5.0 µM (retest, dose inferred, filed as 0.5)
# [18] = at 50.0 µM (retest, dose inferred, filed as 5.0)
smiles,measurement,setting,value
CO[C@@]1([C@@H](Cl)c2ccccc2)C(=O)N(C)/C(=C\c2ccccc2)C(=O)N1C,growth inhibition,[1]; at 1.2 µM,0%
same,growth inhibition,[1]; at 3.7 µM,1%
same,growth inhibition,[1]; at 11.0 µM,3%
same,growth inhibition,[1]; at 33.0 µM,7%
same,growth inhibition,[1]; at 100.0 µM,8%
same,growth inhibition,[2]; at 1.2 µM,-1%
same,growth inhibition,[2]; at 3.7 µM,-3%
same,growth inhibition,[2]; at 11.0 µM,-6%
same,growth inhibition,[2]; at 33.0 µM,0%
same,growth inhibition,[2]; at 100.0 µM,5%
same,growth inhibition,[3]; at 1.2 µM,-1%
same,growth inhibition,[3]; at 3.7 µM,-1%
same,growth inhibition,[3]; at 11.0 µM,-1%
same,growth inhibition,[3]; at 33.0 µM,39%
same,growth inhibition,[3]; at 100.0 µM,50%
same,growth inhibition,[4]; at 1.2 µM,2%
same,growth inhibition,[4]; at 3.7 µM,6%
same,growth inhibition,[4]; [17],-12%
same,growth inhibition,[4]; at 11.0 µM,9%
same,growth inhibition,[4]; at 33.0 µM,11%
same,growth inhibition,[4]; [18],14%
same,growth inhibition,[4]; at 50.0 µM,-7.3%
same,growth inhibition,[4]; at 100.0 µM,15%
same,growth inhibition,[5]; at 1.2 µM,-3%
same,growth inhibition,[5]; at 3.7 µM,-1%
same,growth inhibition,[5]; [17],-2%
same,growth inhibition,[5]; at 11.0 µM,0%
same,growth inhibition,[5]; at 33.0 µM,4%
same,growth inhibition,[5]; [18],4%
same,growth inhibition,[5]; at 50.0 µM,11%
same,growth inhibition,[5]; at 100.0 µM,8%
same,growth inhibition,[6]; at 1.2 µM,1%
same,growth inhibition,[6]; at 3.7 µM,3%
same,growth inhibition,[6]; at 11.0 µM,8%
same,growth inhibition,[6]; at 33.0 µM,10%
same,growth inhibition,[6]; at 100.0 µM,11%
same,growth inhibition,[7]; [17],-13%
same,growth inhibition,[7]; [18],96% (active)
same,growth inhibition,[7]; at 50.0 µM,43.6%
same,growth inhibition,[8]; at 1.2 µM,-1%
same,growth inhibition,[8]; at 3.7 µM,0%
same,growth inhibition,[8]; at 11.0 µM,-1%
same,growth inhibition,[8]; at 33.0 µM,5%
same,growth inhibition,[8]; at 100.0 µM,7%
same,growth inhibition,[9]; [17],-8%
same,growth inhibition,[9]; [18],15%
same,growth inhibition,[9]; at 50.0 µM,36.1%
same,growth inhibition,[10]; at 1.2 µM,-1%
same,growth inhibition,[10]; at 3.7 µM,-3%
same,growth inhibition,[10]; [17],-11%
same,growth inhibition,[10]; at 11.0 µM,0%
same,growth inhibition,[10]; at 33.0 µM,10%
same,growth inhibition,[10]; [18],20%
same,growth inhibition,[10]; at 50.0 µM,-6.35%
same,growth inhibition,[10]; at 100.0 µM,19%
same,growth inhibition,[11]; at 1.2 µM,2%
same,growth inhibition,[11]; at 3.7 µM,0%
same,growth inhibition,[11]; at 11.0 µM,-1%
same,growth inhibition,[11]; at 33.0 µM,48%
same,growth inhibition,[11]; at 100.0 µM,79% (active)
same,growth inhibition,[12]; at 1.2 µM,-2%
same,growth inhibition,[12]; at 3.7 µM,-3%
same,growth inhibition,[12]; at 11.0 µM,-1%
same,growth inhibition,[12]; at 33.0 µM,35%
same,growth inhibition,[12]; at 100.0 µM,82% (active)
same,growth inhibition,[13]; [17],-10%
same,growth inhibition,[13]; [18],10%
same,growth inhibition,[13]; at 50.0 µM,9%
same,growth inhibition,[14]; at 1.2 µM,0%
same,growth inhibition,[14]; at 3.7 µM,0%
same,growth inhibition,[14]; at 11.0 µM,-1%
same,growth inhibition,[14]; at 33.0 µM,4%
same,growth inhibition,[14]; at 100.0 µM,9%
CCN(CC)C(=S)N/N=C(\C)c1ccccc1O,growth inhibition,[1]; at 1.2 µM,-36%
same,growth inhibition,[1]; at 3.7 µM,-42%
same,growth inhibition,[1]; at 11.0 µM,-1%
same,growth inhibition,[1]; at 33.0 µM,96% (active)
same,growth inhibition,[1]; at 100.0 µM,99% (active)
same,growth inhibition,[15]; at 1.2 µM,-7%
same,growth inhibition,[15]; at 3.7 µM,-3%
same,growth inhibition,[15]; at 11.0 µM,28%
same,growth inhibition,[15]; at 33.0 µM,98% (active)
same,growth inhibition,[15]; at 100.0 µM,98% (active)
same,growth inhibition,[3]; at 1.2 µM,9%
same,growth inhibition,[3]; at 3.7 µM,16%
same,growth inhibition,[3]; at 11.0 µM,71% (active)
same,growth inhibition,[3]; at 33.0 µM,98% (active)
same,growth inhibition,[3]; at 100.0 µM,99% (active)
same,growth inhibition,[4]; at 1.2 µM,0%
same,growth inhibition,[4]; at 3.7 µM,-13%
same,growth inhibition,[4]; [17],-1%
same,growth inhibition,[4]; at 11.0 µM,22%
same,growth inhibition,[4]; at 33.0 µM,98% (active)
same,growth inhibition,[4]; [18],96% (active)
same,growth inhibition,[4]; at 50.0 µM,93.3% (active)
same,growth inhibition,[4]; at 100.0 µM,99% (active)
same,growth inhibition,[5]; at 1.2 µM,3%
same,growth inhibition,[5]; at 3.7 µM,-3%
same,growth inhibition,[5]; [17],35%
same,growth inhibition,[5]; at 11.0 µM,40%
same,growth inhibition,[5]; at 33.0 µM,97% (active)
same,growth inhibition,[5]; [18],98% (active)
same,growth inhibition,[5]; at 50.0 µM,94.5% (active)
same,growth inhibition,[5]; at 100.0 µM,99% (active)
same,growth inhibition,[6]; at 1.2 µM,3%
same,growth inhibition,[6]; at 3.7 µM,-22%
same,growth inhibition,[6]; at 11.0 µM,26%
same,growth inhibition,[6]; at 33.0 µM,96% (active)
same,growth inhibition,[6]; at 100.0 µM,98% (active)
same,growth inhibition,[7]; [17],-3%
same,growth inhibition,[7]; [18],95% (active)
same,growth inhibition,[7]; at 50.0 µM,94% (active)
same,growth inhibition,[8]; at 1.2 µM,13%
same,growth inhibition,[8]; at 3.7 µM,-5%
same,growth inhibition,[8]; at 11.0 µM,42%
same,growth inhibition,[8]; at 33.0 µM,96% (active)
same,growth inhibition,[8]; at 100.0 µM,99% (active)
same,growth inhibition,[9]; [17],54%
same,growth inhibition,[9]; [18],95% (active)
same,growth inhibition,[9]; at 50.0 µM,89.3% (active)
same,growth inhibition,[10]; at 1.2 µM,-21%
same,growth inhibition,[10]; at 3.7 µM,-7%
same,growth inhibition,[10]; [17],95% (active)
same,growth inhibition,[10]; at 11.0 µM,36%
same,growth inhibition,[10]; at 33.0 µM,97% (active)
same,growth inhibition,[10]; [18],98% (active)
same,growth inhibition,[10]; at 50.0 µM,93.3% (active)
same,growth inhibition,[10]; at 100.0 µM,99% (active)
same,growth inhibition,[11]; at 1.2 µM,-37%
same,growth inhibition,[11]; at 3.7 µM,-31%
same,growth inhibition,[11]; at 11.0 µM,6%
same,growth inhibition,[11]; at 33.0 µM,97% (active)
same,growth inhibition,[11]; at 100.0 µM,98% (active)
same,growth inhibition,[16]; at 1.2 µM,11%
same,growth inhibition,[16]; at 3.7 µM,25%
same,growth inhibition,[16]; at 11.0 µM,66%
same,growth inhibition,[16]; at 33.0 µM,98% (active)
same,growth inhibition,[16]; at 100.0 µM,99% (active)
same,growth inhibition,[12]; at 1.2 µM,-5%
same,growth inhibition,[12]; at 3.7 µM,5%
same,growth inhibition,[12]; at 11.0 µM,42%
same,growth inhibition,[12]; at 33.0 µM,97% (active)
same,growth inhibition,[12]; at 100.0 µM,98% (active)
same,growth inhibition,[13]; [17],-18%
same,growth inhibition,[13]; [18],97% (active)
same,growth inhibition,[13]; at 50.0 µM,92.2% (active)
same,growth inhibition,[14]; at 1.2 µM,18%
same,growth inhibition,[14]; at 3.7 µM,9%
same,growth inhibition,[14]; at 11.0 µM,29%
same,growth inhibition,[14]; at 33.0 µM,97% (active)
same,growth inhibition,[14]; at 100.0 µM,98% (active)
